The panel holds about 83,000 compounds, 20% with a hit somewhere; the sample as a whole holds those more often.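 Testing used 96-well plates and a 48-hour single-concentration exposure. Example: -40 means 40% of the starting cells died.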 Values without a mark were called inactive. The source made the active and inactive calls. The calls were made as follows: active = growth percent below 10; inactive = the rest.

Holding throughout (experiment): NCI-60 one-dose screen, 48 h (100 = growth as untreated, 0 = no growth, -100 = all killed)
One test deals with DU-145 prostate. Particulars: 10 µM unless noted.
The subject of the next test is K-562 leukemia. The conditions noted are these: 10 µM unless noted.
The subject of the next test is MALME-3M melanoma. The conditions noted are these: 10 µM unless noted.
Another test deals with MDA-MB-231 breast. The conditions noted are these: 10 µM unless noted.
Another test has as its system RXF 393 renal. The conditions noted are these: 10 µM unless noted.
The subject of the next test is SF-268 CNS. The conditions noted are these: 10 µM unless noted.
Another test relates to SF-295 CNS. Particulars: 10 µM unless noted.
The test system of the next test is SF-539 CNS. Particulars: 10 µM unless noted.
In another test the test system is UACC-257 melanoma. Particulars: 10 µM.
A further test relates to M14 melanoma. Particulars: 10 µM unless noted.

Regarding `CCNC(=O)Oc1ccc(/C(=C(/C)c2ccc(Cl)cc2)c2ccc(OCCN(C)C)cc2)cc1`, the growth in the test with DU-145 prostate is 92.1%; in the test with K-562 leukemia, 11.7%; with MALME-3M melanoma, 13.4%; with MDA-MB-231 breast, 79.8%; in the test with RXF 393 renal it was 55.8%; in the test on SF-268 CNS it was 75.6%. The growth in the test with SF-295 CNS was 94.4%; with SF-539 CNS, 66%; with UACC-257 melanoma it was 81%; with M14 melanoma it was 64.2%.

As for `C(=C(\C1=NCCN1)n1cnc2ccccc21)/c1ccc2ccccc2c1`, the growth is 68.7% in the test with DU-145 prostate; 25.4% in the test on K-562 leukemia; 79.2% in the test on MALME-3M melanoma; 62.5% with MDA-MB-231 breast; -14.1% (active) in the test on RXF 393 renal; 81.8% in the test on SF-268 CNS. Moreover, the growth with SF-295 CNS was 77.7%; with SF-539 CNS it was 82%; with UACC-257 melanoma, 82.3%; in the test on M14 melanoma, 61.7%.

As for `CCOC(=O)Nc1ccc(-c2nc(-c3cccc(O)c3)c(-c3ccnc(Br)c3)[nH]2)cc1`, the growth in the test on DU-145 prostate is 57.7%; in the test with K-562 leukemia, 12.5%; with MALME-3M melanoma it was 32.4%; in the test on MDA-MB-231 breast, 39.3%; in the test on RXF 393 renal, -9.56% (active); in the test on SF-268 CNS, 39.9%. In addition, the growth with SF-295 CNS is -14% (active); in the test on SF-539 CNS, 38.2%; in the test on UACC-257 melanoma it was 38.7%; with M14 melanoma, 35.1%.

`C#CCOc1ccc(/C=N/Nc2nc(-c3cc4cc(Br)cc(Br)c4oc3=O)cs2)cc1`: the growth in the test on DU-145 prostate is 96.1%; in the test on K-562 leukemia, 90.7%; in the test with MALME-3M melanoma, 109%; in the test with MDA-MB-231 breast, 96%; in the test on RXF 393 renal, 114%; in the test with SF-268 CNS, 84.8%. Further, the growth with SF-295 CNS is 91.4%; in the test on SF-539 CNS it was 84.4%; in the test on UACC-257 melanoma, 106%; with M14 melanoma, 98.2%.

`O=C(/C=C/Nc1ccc(S(=O)(=O)O)cc1)c1ccc(F)cc1`: the growth was 103% in the test with DU-145 prostate; 106% in the test on K-562 leukemia; 105% in the test on MALME-3M melanoma; 106% in the test with MDA-MB-231 breast; 99.9% in the test on RXF 393 renal; 102% with SF-268 CNS. In addition, the growth in the test on SF-295 CNS is 98.7%; with SF-539 CNS, 94%; with UACC-257 melanoma, 101%; in the test on M14 melanoma, 96%.

Regarding `COc1ccc(/C=N/Nc2nc(Nc3ccccc3)nc(Nc3ccc(S(N)(=O)=O)cc3)n2)cc1`, the growth in the test on DU-145 prostate was 65.3%; in the test on K-562 leukemia it was 49.4%; with MALME-3M melanoma, 81.3%; with MDA-MB-231 breast it was 67.2%; with RXF 393 renal it was 22.9%; with SF-268 CNS, 90.9%. Also, the growth in the test with SF-295 CNS was 70.4%; with SF-539 CNS, 48%; in the test with UACC-257 melanoma it was 96.4%; with M14 melanoma, 74.9%.

Regarding `O=C1Nc2ccc(Br)cc2/C1=N\c1nnc(-c2ccc(Cl)cc2)o1`, the growth was 73.3% with DU-145 prostate; 16.9% in the test on K-562 leukemia; 34.1% with MALME-3M melanoma; 75.2% in the test with MDA-MB-231 breast; 87.9% in the test on RXF 393 renal; 75.2% with SF-268 CNS. Moreover, the growth is 75.1% with SF-295 CNS, 64.5% with SF-539 CNS, 91.6% with UACC-257 melanoma and 51.2% in the test on M14 melanoma.

Take `CC(=O)Nc1ccc(NC(=O)Nc2cccc(-c3nc(-c4ccc(NC(=O)c5cccs5)cc4Cl)no3)c2)cc1C(F)(F)F`: the growth was -15.4% (active) in the test on DU-145 prostate; 1.01% (active) with K-562 leukemia; -84.3% (active) with MALME-3M melanoma; -60.6% (active) in the test with MDA-MB-231 breast; -85% (active) in the test on RXF 393 renal; -38.8% (active) in the test on SF-268 CNS. The growth in the test with SF-295 CNS was -62.9% (active); in the test with SF-539 CNS it was -87.5% (active); in the test on UACC-257 melanoma, -58.4% (active); in the test on M14 melanoma, -59.2% (active).

In the case of `O=C(O)c1ccc(-n2cc(CNc3ccc(F)cc3)c(-c3ccc(C(F)(F)F)cc3)n2)cc1`, the growth was 98.2% in the test on DU-145 prostate; 58.6% in the test with K-562 leukemia; 97.6% with MALME-3M melanoma; 100% with MDA-MB-231 breast; 88.2% in the test with RXF 393 renal; 80.9% in the test with SF-268 CNS. In addition, the growth is 63.9% in the test with SF-295 CNS, 88.8% in the test on SF-539 CNS, 90.9% in the test on UACC-257 melanoma and 92.6% in the test on M14 melanoma.

For `CCc1ccc(NC(=O)N[C@@H](Cc2cccc(F)c2)C(=O)N[C@@H]2C(=O)N3CCC[C@H]3C(=O)N3CCCC[C@H]3C(=O)N[C@@H](CO)C(=O)N3C[C@H](C)C[C@H]3C(=O)O[C@H]2C)c(F)c1`, the growth in the test on DU-145 prostate is 26.9%; with K-562 leukemia, 20.1%; in the test on MALME-3M melanoma it was 41.5%; with MDA-MB-231 breast, 35.2%; in the test with RXF 393 renal it was -11.7% (active); in the test with SF-268 CNS, 30.6%. The growth in the test with SF-295 CNS is 15.8%; in the test with SF-539 CNS, 39.8%; with UACC-257 melanoma, 16%; in the test with M14 melanoma, 21.4%.

As to `CN1CCN(c2nc(-c3cnc4ccccc4n3)cc3ccccc23)CC1`, the growth in the test on DU-145 prostate was 77.1%; in the test with K-562 leukemia, -52.1% (active); in the test with MALME-3M melanoma, 69%; with MDA-MB-231 breast it was 71.4%; in the test with RXF 393 renal it was 23.9%; in the test on SF-268 CNS it was 71.1%. The growth with SF-295 CNS was 89.9%; with SF-539 CNS it was 80.1%; in the test with UACC-257 melanoma it was 91%; with M14 melanoma it was -80% (active).

`O=C(NCCNc1cc(-c2cn(-c3ccccc3)nc2-c2cccc(O)c2)ccn1)Nc1ccc(Cl)c(C(F)(F)F)c1`: the growth with DU-145 prostate was 94.6%; in the test with K-562 leukemia, 35.5%; in the test on MALME-3M melanoma, 83%; in the test on MDA-MB-231 breast it was 36%; in the test with RXF 393 renal it was 15.3%; in the test with SF-268 CNS, 48.6%. The growth is 7.84% (active) in the test on SF-295 CNS, 40.2% in the test on SF-539 CNS, 89.6% in the test with UACC-257 melanoma and 48.3% in the test on M14 melanoma.

In the case of `O=C(Nc1cccc(-c2nc(-c3ccc(NC(=O)c4cccnc4)cc3Cl)no2)c1)Nc1ccc(NC(=O)C2CC2)c(C(F)(F)F)c1`, the growth with DU-145 prostate was -26.1% (active); in the test with K-562 leukemia, 1.44% (active); with MALME-3M melanoma, -78.6% (active); in the test with MDA-MB-231 breast it was -59.5% (active); in the test with RXF 393 renal it was -82% (active); in the test with SF-268 CNS it was -23.2% (active). Besides, the growth is -81.1% (active) in the test on SF-295 CNS, -86.9% (active) in the test with SF-539 CNS, -45.5% (active) with UACC-257 melanoma and -53.3% (active) with M14 melanoma.

Source of the values: PubChem BioAssay (NCI).
